Active and inactive are the calls of the source. Unless noted, how the calls were made is not given here.

These results are taken from PubChem BioAssay.

The nature of test [1]: anti-His antibody binders, primary screen, artefact control for SMM control protein annotation, biochemical, small-molecule microarray, 635 nm fluorescence (AID 1128).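 Further: score merges feature fluorescence with signal-to-noise for each printed compound spot.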 The conditions noted are these: anti-His Alexa647 antibody binding, higher = more signal.
The subject of test [2] is Human papillomavirus type 1a E7 protein (residues 1-88). The experiment in a line: HPV1a E7 small-molecule binders, primary screen, biochemical, small-molecule microarray, residues 1-88, 635 nm (AID 1129). The conditions noted are these: small-molecule microarray binding, fluorescence 635 nm; higher = more signal.
Test [3] concerns the target Focal adhesion kinase 1 (Homo sapiens) (UniProt Q05397). The test can be described thus: small-molecule microarray binders of FAK, primary screen, biochemical, 635/667 nm fluorescence, BSA, DTT (AID 1130).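 Further: composite of spot emission at 667 nm and signal to noise over triplicate slides.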 The conditions noted are these: PTK2 binding, 635 nm fluorescence, higher = more signal.
Test [4] concerns Fibrinogen (Alexa647-labelled). The test can be described thus: fibrinogen binders on compound microarrays, profiling panel, artefact control for SMM control-protein annotation, biochemical, small-molecule microarray, 635/667 nm fluorescence (AID 1131).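 Further: z-score merges 667 nm fluorescence with per-spot signal-to-noise over triplicate slides.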 The conditions noted are these: fibrinogen-A647 binding fluorescence, higher = more signal.
The target of test [5] is Follistatin (Homo sapiens) (UniProt P19883). The test can be described thus: follistatin binders on small-molecule microarrays, primary screen, biochemical, small-molecule microarray, 635/667 nm fluorescence (AID 1132). The conditions noted are these: FST binding, 635 nm fluorescence, higher = more signal.
Sequence of Follistatin (Homo sapiens) (P19883 whole entry, looked up): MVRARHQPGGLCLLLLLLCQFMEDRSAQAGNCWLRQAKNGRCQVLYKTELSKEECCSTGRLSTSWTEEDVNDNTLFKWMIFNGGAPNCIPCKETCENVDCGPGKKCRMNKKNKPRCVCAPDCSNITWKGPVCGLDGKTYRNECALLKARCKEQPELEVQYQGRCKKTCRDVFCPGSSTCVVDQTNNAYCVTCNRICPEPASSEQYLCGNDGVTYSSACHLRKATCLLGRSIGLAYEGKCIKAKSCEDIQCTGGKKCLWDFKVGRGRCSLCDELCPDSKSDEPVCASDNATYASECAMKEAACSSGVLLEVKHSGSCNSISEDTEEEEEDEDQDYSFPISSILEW
Test [6] concerns the target Fibroblast growth factor 2 (Homo sapiens) (UniProt P09038). The test can be described thus: FGF2 binders on small-molecule microarrays, primary screen, biochemical, small-molecule microarray, 635/667 nm fluorescence (AID 1133). The conditions noted are these: small-molecule microarray binding, FGF2, fluorescence 635/667; higher = more signal.
Test [7] can be described thus: mitochondrial membrane potential change in A549 cells, profiling panel, cell-based, JC-1 fluorescence, basal, 24 h, 100 nL (AID 1138).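 Further: A549 lung adenocarcinoma cells under basal conditions with no added stimulus; test concentration not given here.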 The conditions noted are these: higher = more signal.
In test [8] the test system is Lefty1. The test can be described thus: Lefty1 binders on small-molecule microarrays, primary screen, biochemical, small-molecule microarray, 635/667 nm fluorescence (AID 1139). The conditions noted are these: small-molecule microarray binding, fluorescence 635/667; higher = more signal.
The test system of test [9] is wheat germ agglutinin (Triticum aestivum), Alexa647-labelled. The test can be described thus: wheat germ agglutinin binders on compound microarrays, profiling panel, artefact control for SMM control-protein annotation, biochemical, small-molecule microarray, 635/667 nm fluorescence (AID 1140).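 Further: score merges 667 nm feature emission with signal to noise over triplicate slides.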 The conditions noted are these: WGA-A647 binding, 635 nm fluorescence, higher = more signal.

Test [10] addresses Luciferin 4-monooxygenase (Photinus pyralis) (UniProt P08659). The experiment in a line: firefly luciferase enzyme inhibitors, primary screen, biochemical, luminescence, purified enzyme, 2006 set (AID 1141).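 Further: cell-free assay with purified firefly luciferase at 100 ng per well in PBS; test concentration not given here.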 The conditions noted are these: SteadyGlo luminescence, 30 min, higher = more signal, called active from +8 up or from −8 down.
The subject of test [11] is Wnt5a (protein binding on small-molecule microarray). The test can be described thus: Wnt5a binders on small-molecule microarray, primary screen, biophysical, 635/667 nm fluorescence (AID 1142).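 Further: fluorescence read at 667 nm with signal to noise per printed feature.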 The conditions noted are these: 635 nm fluorescence, higher = more signal.
Test [12] can be described thus: cell viability in Huh7 cells, primary screen, cytotoxicity control for HCV replication inhibitor project, CellTiter-Glo luminescence, basal, 48 h (AID 1143).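 Further: Huh7 hepatoma cells carrying a hepatitis C replication reporter with no stimulus; test concentration not given here.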 The conditions noted are these: Huh7 HCV replicon, higher = more signal, called active from +8 up or from −8 down. (Cellular ATP, detected with luciferase, serves as a proxy for viable cell number.)
Test [13] is described as follows: P. aeruginosa biofilm formation inhibitors, primary screen, PAO1 strain, BacTiter-Glo luminescence, LB-PBS (AID 1144). The conditions noted are these: 12 h, higher = more signal.
A short description of test [14]: CREB reporter modulators without forskolin, primary screen, cell-based, PC12, CRE-LacZ reporter, unstimulated (AID 1145). The conditions noted are these: no forskolin, luminescence, 4.5 h, higher = more signal, called active from +8 up or from −8 down.
Test [15] can be described thus: CREB reporter modulators under forskolin, primary screen, cell-based, PC12, CRE-LacZ reporter, forskolin-stimulated (AID 1146).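 Further: PC12 cells with 6xCRE LacZ reporter stimulated by forskolin 10 µM; beta-galactosidase reporter signal reflecting CREB driven transcription.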 The conditions noted are these: luminescence, 4.5 h, higher = more signal, called active from +8 up or from −8 down.
The target in test [16] is Streptavidin (Streptomyces avidinii) (UniProt P22629). The test can be described thus: streptavidin binders on small-molecule microarray, primary screen, artefact control for SMM compound annotation, biophysical, 635/667 nm fluorescence (AID 1147).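 Further: signal reflects streptavidin binding to arrayed compounds as a control protein.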 The conditions noted are these: streptavidin binding, higher = more signal.
Sequence of Streptavidin (Streptomyces avidinii) (P22629 whole entry, looked up): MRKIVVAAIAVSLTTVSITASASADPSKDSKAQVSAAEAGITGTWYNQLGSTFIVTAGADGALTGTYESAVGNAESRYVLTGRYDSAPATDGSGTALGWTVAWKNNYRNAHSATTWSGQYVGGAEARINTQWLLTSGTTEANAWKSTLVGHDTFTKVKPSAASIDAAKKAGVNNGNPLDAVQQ
Test [17] in a line: small-molecule binders of probe aInhba, primary screen, biochemical, small-molecule microarray, 635/667 nm fluorescence (AID 1148).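 Further: score merges 667nm spot fluorescence with signal-to-noise for antibody binding to printed compounds.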 The conditions noted are these: higher = more signal.
Test [18] deals with Torsin-1A (Homo sapiens) (UniProt O14656). The experiment in a line: torsin A binders from cell lysate, primary screen, small-molecule microarray, wild-type, 635/667 nm (AID 1149). The conditions noted are these: COS7 hTOR1A-WT lysate, 635 nm fluorescence, higher = more signal.
Sequence of Torsin-1A (Homo sapiens) (O14656 whole entry, looked up): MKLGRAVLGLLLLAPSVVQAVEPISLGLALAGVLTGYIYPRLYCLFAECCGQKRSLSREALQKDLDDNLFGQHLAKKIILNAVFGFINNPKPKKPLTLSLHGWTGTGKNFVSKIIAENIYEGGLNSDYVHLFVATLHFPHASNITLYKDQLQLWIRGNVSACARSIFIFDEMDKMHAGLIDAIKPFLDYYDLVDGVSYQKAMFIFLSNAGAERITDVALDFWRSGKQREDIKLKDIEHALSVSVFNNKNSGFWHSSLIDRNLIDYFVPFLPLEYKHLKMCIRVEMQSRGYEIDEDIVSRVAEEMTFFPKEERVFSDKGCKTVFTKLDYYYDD
The target is the same in test [19]. The experiment in a line: small-molecule binders of mutant TOR1A in lysate, primary screen, cell lysate, small-molecule microarray, COS7 lysate, 635/667 nm fluorescence (AID 1150).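 Further: score pools 667 nm emission and signal to noise measuring lysate protein binding.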 The conditions noted are these: COS7 hTOR1A mutant lysate, 635 nm fluorescence, higher = more signal.
Test [20] has as its system Sonic hedgehog protein (Shh). The test can be described thus: small-molecule binders of Shh protein, primary screen, biochemical, small-molecule microarray, 635/667 nm fluorescence (AID 1151).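 Further: Shh protein binding to compounds spotted on small-molecule microarray slides; score combines spot fluorescence intensity with signal-to-noise across triplicate slides.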 The conditions noted are these: small-molecule microarray binding, 635 nm fluorescence; higher = more signal.

Sequence of Fibroblast growth factor 2 (Homo sapiens) (P09038 whole entry, looked up): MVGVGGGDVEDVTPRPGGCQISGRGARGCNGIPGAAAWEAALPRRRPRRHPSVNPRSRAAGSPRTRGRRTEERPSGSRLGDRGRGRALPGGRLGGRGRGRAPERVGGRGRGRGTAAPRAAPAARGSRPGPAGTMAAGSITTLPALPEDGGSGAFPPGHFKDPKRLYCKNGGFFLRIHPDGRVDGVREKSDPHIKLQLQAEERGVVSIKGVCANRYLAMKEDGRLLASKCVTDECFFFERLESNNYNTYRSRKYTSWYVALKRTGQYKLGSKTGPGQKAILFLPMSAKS
Sequence of Luciferin 4-monooxygenase (Photinus pyralis) (P08659 whole entry, looked up): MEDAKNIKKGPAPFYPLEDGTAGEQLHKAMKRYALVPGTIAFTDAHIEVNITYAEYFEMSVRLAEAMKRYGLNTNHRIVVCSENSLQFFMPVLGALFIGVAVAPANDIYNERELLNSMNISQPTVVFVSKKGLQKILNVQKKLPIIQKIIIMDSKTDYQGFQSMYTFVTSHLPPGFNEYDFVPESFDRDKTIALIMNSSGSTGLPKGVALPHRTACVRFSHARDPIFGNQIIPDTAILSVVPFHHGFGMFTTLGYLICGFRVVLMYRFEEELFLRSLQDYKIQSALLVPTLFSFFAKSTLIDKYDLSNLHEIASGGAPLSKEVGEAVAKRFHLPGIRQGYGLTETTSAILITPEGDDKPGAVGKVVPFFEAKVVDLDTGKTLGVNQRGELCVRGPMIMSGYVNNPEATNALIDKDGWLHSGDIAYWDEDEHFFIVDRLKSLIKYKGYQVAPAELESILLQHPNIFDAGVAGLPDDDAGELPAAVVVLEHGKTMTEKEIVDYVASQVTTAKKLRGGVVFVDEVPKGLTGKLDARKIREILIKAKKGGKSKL
Sequence of Focal adhesion kinase 1 (Homo sapiens) (Q05397 whole entry, looked up): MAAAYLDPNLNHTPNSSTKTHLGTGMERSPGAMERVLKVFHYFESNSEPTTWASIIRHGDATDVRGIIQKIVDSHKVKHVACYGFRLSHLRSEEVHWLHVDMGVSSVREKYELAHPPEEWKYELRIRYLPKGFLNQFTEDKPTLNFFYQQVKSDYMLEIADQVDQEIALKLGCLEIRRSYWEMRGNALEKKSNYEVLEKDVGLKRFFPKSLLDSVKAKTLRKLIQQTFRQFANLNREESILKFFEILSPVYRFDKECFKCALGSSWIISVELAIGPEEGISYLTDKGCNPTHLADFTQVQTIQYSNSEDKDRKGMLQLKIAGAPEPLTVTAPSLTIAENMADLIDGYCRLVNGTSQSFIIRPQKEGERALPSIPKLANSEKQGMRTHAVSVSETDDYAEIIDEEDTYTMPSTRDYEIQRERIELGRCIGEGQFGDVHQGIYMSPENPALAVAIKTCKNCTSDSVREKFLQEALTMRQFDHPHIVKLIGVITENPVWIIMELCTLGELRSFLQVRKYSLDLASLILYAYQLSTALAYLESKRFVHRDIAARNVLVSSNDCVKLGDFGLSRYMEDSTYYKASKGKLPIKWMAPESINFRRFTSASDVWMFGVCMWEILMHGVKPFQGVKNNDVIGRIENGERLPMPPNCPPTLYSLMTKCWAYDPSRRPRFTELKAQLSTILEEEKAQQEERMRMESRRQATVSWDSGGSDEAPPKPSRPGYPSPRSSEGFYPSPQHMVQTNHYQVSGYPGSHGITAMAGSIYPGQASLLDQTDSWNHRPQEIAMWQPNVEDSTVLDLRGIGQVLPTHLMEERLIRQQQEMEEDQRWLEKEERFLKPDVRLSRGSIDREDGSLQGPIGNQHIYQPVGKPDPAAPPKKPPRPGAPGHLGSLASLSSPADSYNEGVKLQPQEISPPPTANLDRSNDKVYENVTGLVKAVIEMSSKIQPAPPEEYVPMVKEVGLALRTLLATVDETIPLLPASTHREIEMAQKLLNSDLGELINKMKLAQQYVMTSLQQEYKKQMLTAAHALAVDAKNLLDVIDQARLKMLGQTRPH

With `COCCOC(=O)N1C(=O)[C@@]2(c3cc(C#CC4=CCCCC4)ccc31)[C@H](c1ccc(O)cc1)N1[C@H](c3ccccc3)[C@H](c3ccccc3)OC(=O)[C@H]1[C@@H]2C(N)=O`, the composite z-score is 0.711 in [1]; 1.08 in [2]; 0.334 in test [3]; 0.644 in test [4]; 1.32 in test [5]; 1.57 in test [6]. In addition, the composite z-score was 1.23 in [8]; 0.766 in test [9]; 0.824 in test [11]; 0.17 in [16]; -0.598 in [17]; 0.0873 in test [18]. In addition, the composite z-score in test [19] was 0.522; in test [20] it was 2.07. The z-score in test [7] was -0.858; in [10], -1.37 (inactive); in test [12], -1.83 (inactive); in [13], -0.591 (inactive); in test [14], 0.0695 (inactive); in [15] it was 0.124 (inactive).

`CC(C)(C)OC(=O)CC[C@@]1(C(=O)NCCN2CCOCC2)N=C(c2ccc(OCCCO)cc2)O[C@@H]1c1ccccc1N=[N+]=[N-]`: the composite z-score was 0.22 in test [1]; 1.2 in [2]; 1.21 in [3]; 0.554 in [4]; 1.18 in test [5]; -0.156 in test [6]. The composite z-score was -0.0836 in test [8]; 0.0832 in test [9]; 0.492 in test [11]; 0.554 in test [16]; 0.0614 in [17]; 1.67 in test [18]. Moreover, the values for the composite z-score in [19] and in test [20] were 1.43 and -0.431, respectively. Also, the z-score was 1.26 in [7]; -9.63 (active) in test [10]; -1.34 (inactive) in test [12]; 1.45 (inactive) in test [13]; 1.55 (inactive) in [14]; -0.564 (inactive) in [15].

As for `C=CCN1C(=O)[C@]2(O[C@H](CCO)[C@@H]([Si](C)(C)c3ccc(OC)cc3)[C@@H]2C)c2cc(N3CCCCC3=O)ccc21`, the composite z-score in test [1] was determined as 1.74; in test [2], 1.2; in test [3], 0.162; in [4], 0.799; in test [5] it was 1.32; in [6], 0.361. Further, the composite z-score in [8] stood at 1.52; in [9], 0.679; in test [11], 0.193; in test [16], 0.802; in test [17], 0.103; in test [18], 1.1. For the same compound, the composite z-score in test [19] came to 0.364; in [20], 2.24. In addition, the z-score was 0.517 in test [7]; -0.117 (inactive) in test [10]; -5.37 (inactive) in test [12]; 0.597 (inactive) in test [13]; 3.85 (inactive) in [14]; 0.22 (inactive) in [15].

`COc1ccc(CCNC(=O)[C@@]2(C)c3ccccc3C(=O)N(Cc3cc(F)cc(C(F)(F)F)c3)[C@H]2c2ccc(CO)cc2)cc1`: the composite z-score came out at 0.421 in [1]; 0.682 in test [2]; 0.212 in [3]; 0.0066 in test [4]; 0.179 in [5]; 0.132 in [6]. The composite z-score in [8] was -0.953; in [9] it was 0.606; in test [11] it was 0.126; in test [16] it was -0.55; in [17], -0.0791; in [18] it was -0.621. The results for the composite z-score in [19] and in test [20] were -0.0937 and -0.0895, respectively. In addition, the z-score in [7] was -0.233; in test [10] it was -0.947 (inactive); in test [12] it was -4.52 (inactive); in test [13] it was 1.3 (inactive); in test [14], 0.001 (inactive); in test [15], -1.28 (inactive).

Take `[N-]=[N+]=Nc1ccccc1[C@H]1OC(c2ccc(OCCCO)cc2)=N[C@@]1(Cc1ccccc1)C(=O)O`: the composite z-score was determined as 0.864 in test [1]; 1.25 in test [2]; 0.345 in test [3]; 1.04 in test [4]; 1.17 in test [5]; 0.284 in test [6]. Besides, the composite z-score came to 0.708 in test [8]; 0.611 in test [9]; 0.0316 in test [11]; 0.365 in [16]; 0.0342 in test [17]; 0.395 in test [18]. Moreover, the composite z-score in [19] amounted to 0.306; in test [20], 1.07. In addition, the z-score is 0.384 in [7]; -9.33 (active) in test [10]; -1.1 (inactive) in test [12]; -0.0839 (inactive) in [13]; -0.0249 (inactive) in [14]; -1.38 (inactive) in test [15].
